Reference: PubChem BioAssay (NCATS)
Where “and” joins values, the source holds several entries; their conditions need not be identical. Identical values can stand only once. Records with an inconclusive call do not appear. Where a call stands in place of a potency, no number is given. More than one record can exist for a structure, and the calls need not agree. Calls of active or inactive are those of the source. Calls come from the whole dose curve; as a rule, active = well fitted inhibition curve with a large enough effect; inconclusive = small, poorly fitted or top-dose-only effect; inactive = flat fitted curve, though single readings scatter.

Experiments:
W2 = test: qHTS profiling for inhibitors of Plasmodium falciparum proliferation (AID 504749); conditions: P. falciparum in erythrocytes, SYBR Green DNA, 72 h; series mostly up to 28.7 µM
Procedure, shortened: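 P. falciparum-infected erythrocytes (0.3% parasitemia, 2.5% hematocrit) incubated with compound 72 h at 37 C, 5% CO2. Parasite DNA detected by SYBR Green after lysis, overnight at room temperature; normalised to 0.29 uM artemisinin and DMSO.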

CRL-7250 = normal cell line; test: Cytotoxic Profiling of Annotated Libraries Using Quantitative High-Throughput Screening (AID 1296008); conditions: Five cell lines viability, CellTiter-Glo ATP luminescence, 48-72 h; max response: stronger effect = lower value
Procedure, shortened: (§1)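 Cells exposed to compounds for 48 or 72 hr at 37 degrees Celsius. Viability read as ATP-coupled luminescence with CellTiter-Glo after 10 min at room temperature.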

HEK293 = test: as above; conditions: Five cell lines viability, CellTiter-Glo ATP luminescence, 48-72 h; max response: stronger effect = lower value
Procedure, shortened: as §1

HaCat [1] = test: as above; conditions: Five cell lines viability, CellTiter-Glo ATP luminescence, 48-72 h; max response: stronger effect = lower value
Procedure, shortened: as §1

KB-3-1 = test: as above; conditions: Five cell lines viability, CellTiter-Glo ATP luminescence, 48-72 h; max response: stronger effect = lower value
Procedure, shortened: as §1

NIH3T3 = test: as above; conditions: Five cell lines viability, CellTiter-Glo ATP luminescence, 48-72 h; max response: stronger effect = lower value
Procedure, shortened: as §1

HACAT [2] = test: qHTS assay to identify novel small-molecules to repurpose for Merkel cell carcinoma treatment (AID 1296009); conditions: MCC and control cell lines, CellTiter-Glo viability, 72 h; series mostly up to 44.8 µM
Procedure, shortened: (§2)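 Cells were treated for 72 hr at 37 degree celsius with compounds in 8- or 11-point dose response. Viability was read by CellTiter-Glo luminescence, normalized to no-cell (cytotoxicity) and DMSO controls.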

HEK293T = test: as above; conditions: MCC and control cell lines, CellTiter-Glo viability, 72 h; at 44.8 µM (top of the series) unless noted
Procedure, shortened: as §2

MCC-13 = test: as above; conditions: MCC and control cell lines, CellTiter-Glo viability, 72 h; series mostly up to 46 µM
Procedure, shortened: as §2

MCC-26 = test: as above; conditions: MCC and control cell lines, CellTiter-Glo viability, 72 h; series mostly up to 46 µM
Procedure, shortened: as §2
Note: nearly all actives have a fitted effect of over 60% in size.
Potency is the fitted concentration of half-maximal effect.

Row | Structure (SMILES) | Potency (W2) | max response (CRL-7250) | outcome (CRL-7250) | max response (HEK293) | outcome (HEK293) | outcome (HaCat [1]) | max response (KB-3-1) | max response (NIH3T3) | outcome (HACAT [2]) | outcome (HEK293T) | Potency (MCC-13) | max response (HaCat [1]) | outcome (KB-3-1) | outcome (NIH3T3) | Potency (MCC-26) | Potency (HEK293) | Potency (CRL-7250) | Potency (KB-3-1) | Potency (NIH3T3)
1 | N[C@@H](Cc1c[nH]c2ccc(O)cc12)C(=O)O | inactive | -11.6% (inactive) | inactive | 2.68% (inactive) | inactive | inactive | 5.77% (inactive) and -8.69% (inactive) | -0.603% (inactive) and 4.53% (inactive) | inactive | inactive | inactive |  |  |  |  |  |  |  | 
2 | O=c1c(O)c(-c2ccc(O)c(O)c2)oc2cc(O)cc(O)c12 |  | -43% (inactive) | inactive | -3.52% (inactive) and -1.32% (inactive) |  |  | 4.77% (inactive) and 21.1% (inactive) | -3.23% (inactive) |  |  | inactive | -5.77% (inactive) and -18.7% (inactive) |  |  |  |  |  |  | 
3 | Cc1cnc(C(=O)NCCc2ccc(S(=O)(=O)NC(=O)NC3CCCCC3)cc2)cn1 | inactive | 0.493% (inactive) | inactive | -14.8% (inactive) |  | inactive | -28.8% (inactive) and 2.82% (inactive) | 4.64% (inactive) and -13.5% (inactive) | inactive |  | inactive | 0.0058% (inactive) |  |  |  |  |  |  | 
4 | CC1COc2c(N3CCN(C)CC3)c(F)cc3c(=O)c(C(=O)O)cn1c23 (stereo not given) |  | 1.02% (inactive) | inactive | -5.36% (inactive) | inactive | inactive | 21.2% (inactive) | -0.0145% (inactive) | inactive | inactive | inactive |  | inactive | inactive | inactive |  |  |  | 
5 | CN1CCN(CCCN2c3ccccc3Sc3ccc(Cl)cc32)CC1 |  | -6.94% (inactive) | inactive |  |  | inactive |  | -25.1% (inactive) | inactive |  | inactive | 0.937% (inactive) |  |  |  | 14.8 µM (active) |  |  | 
6 | CN(C)C(=N)N=C(N)N | inactive |  | inactive | 2.32% (inactive) | inactive | inactive | -1.82% (inactive) and 7.62% (inactive) | -1.85% (inactive) and 1.26% (inactive) | inactive | inactive | inactive |  |  |  |  |  |  |  | 
7 | NC(=O)NO | inactive |  |  | 4.27% (inactive) |  |  | 2.92% (inactive) | 2.15% (inactive) |  |  | inactive and 2.96 µM (active) | -18.6% (inactive) |  |  |  | 0.0526 µM (active) | 13.2 µM (active) | 6.62 µM (active) | 18.7 µM (active)
8 | O=C(c1ccc(F)cc1)C1CCN(CCn2c(=O)[nH]c3ccccc3c2=O)CC1 |  | -21.4% (inactive) and 4.56% (inactive) | inactive | -0.877% (inactive) and -3.18% (inactive) |  |  | -2.16% (inactive) and 6.29% (inactive) |  |  |  | inactive | -0.754% (inactive) and -2.78% (inactive) and -3.98% (inactive) |  | inactive | inactive |  |  |  | 
9 | Cc1ccc(C(=O)Nc2ccc(S(=O)(=O)O)c3cc(S(=O)(=O)O)cc(S(=O)(=O)O)c23)cc1NC(=O)c1cccc(NC(=O)Nc2cccc(C(=O)Nc3cc(C(=O)Nc4ccc(S(=O)(=O)O)c5cc(S(=O)(=O)O)cc(S(=O)(=O)O)c45)ccc3C)c2)c1 | inactive | 0.897% (inactive) |  |  | inactive | inactive | 9.63% (inactive) and 6.6% (inactive) | -7.7% (inactive) | inactive | inactive | inactive |  |  | inactive | inactive |  |  |  | 
10 | Cc1ccccc1N1C(=O)c2cc(S(N)(=O)=O)c(Cl)cc2NC1C (stereo not given) |  | -4.5% (inactive) |  |  | inactive | inactive | 2.47% (inactive) and -15% (inactive) and -2.37% (inactive) | 4.24% (inactive) | inactive | inactive | inactive | 0.851% (inactive) |  | inactive | inactive |  |  |  | 
11 | Nc1nnc(-c2cccc(Cl)c2Cl)c(N)n1 | inactive | -7.91% (inactive) and -8.11% (inactive) |  | -5.08% (inactive) and 0.349% (inactive) |  | inactive | 6.78% (inactive) and 8.12% (inactive) |  | inactive |  | inactive |  |  | inactive | inactive |  |  |  | 
12 | O=C1Cc2cc(CCN3CCN(c4nsc5ccccc45)CC3)c(Cl)cc2N1 |  | -1.82% (inactive) and -0.528% (inactive) |  |  |  | inactive | 2.45% (inactive) [middle of 4 runs] | -14.8% (inactive) and 4.36% (inactive) | inactive |  | inactive | -2.23% (inactive) and 4.15% (inactive) |  | inactive | inactive | 16.8 µM (active) |  |  | 
13 | CC(C)NCC(O)COc1ccc(CCOCC2CC2)cc1 (stereo not given) | 15.1 µM (active) | -5.76% (inactive) |  | -0.0868% (inactive) and -3.99% (inactive) |  | inactive | 1.84% (inactive) | 2.13% (inactive) and -7.76% (inactive) | inactive |  | inactive | 2.43% (inactive) |  |  |  |  |  |  | 
14 | CS(=O)(=O)Nc1ccc([N+](=O)[O-])cc1Oc1ccccc1 | inactive | -4.36% (inactive) and 1.83% (inactive) |  | -3.19% (inactive) |  |  | 0.301% (inactive) and -0.592% (inactive) | 4.35% (inactive) and -5.34% (inactive) |  |  | inactive | 1.46% (inactive) |  |  | inactive |  |  |  | 
